# Results taken from paper PMC11006913.
# Positions count from the first letter of the chain named.
# What was measured:
# Test in all cases: PBM; 200 nM protein, PBS
# Details in all cases: dsDNA, one strand shown
# [1] = biological target: NKX2-5 (Homo sapiens, UniProt P52952 125-210, R139K)
# [2] = biological target: T1, NKX2-4 (Homo sapiens, UniProt Q9H2Z4 175-261, T231S)
# T1 sequence: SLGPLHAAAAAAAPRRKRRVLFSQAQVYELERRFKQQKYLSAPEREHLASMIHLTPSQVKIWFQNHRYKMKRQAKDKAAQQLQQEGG
# [3] = biological target: T2, NKX2-6 (Homo sapiens, UniProt A6NCS4 118-204, R150C)
# T2 sequence: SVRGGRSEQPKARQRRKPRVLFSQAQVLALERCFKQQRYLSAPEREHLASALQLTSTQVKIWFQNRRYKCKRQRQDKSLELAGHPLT
# [4] = biological target: T3, NKX2-6 (Homo sapiens, UniProt A6NCS4 118-204)
# T3 sequence: T2 sequence with C33R
# [5] = biological target: T4, NKX2-4 (Homo sapiens, UniProt Q9H2Z4 175-261, R246Q)
# T4 sequence: T1 sequence with S57T, R72Q
# [6] = biological target: T5, NKX2-6 (Homo sapiens, UniProt A6NCS4 118-204, F151L)
# T5 sequence: T2 sequence with C33R, F34L
# [7] = biological target: NKX3-2 (Homo sapiens, UniProt P78367 192-278, P234S)
# Chain of NKX3-2 (Homo sapiens, UniProt P78367 192-278, P234S) (P78367 192-278 P234S): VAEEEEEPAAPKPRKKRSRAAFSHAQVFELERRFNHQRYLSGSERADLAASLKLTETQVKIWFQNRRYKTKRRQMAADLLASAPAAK
# [8] = biological target: NKX2-5 (Homo sapiens, UniProt P52952 125-210)
# Chain of NKX2-5 (Homo sapiens, UniProt P52952 125-210) (P52952 125-210): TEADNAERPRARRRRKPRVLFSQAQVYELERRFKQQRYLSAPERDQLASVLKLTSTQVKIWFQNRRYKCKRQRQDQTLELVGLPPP
# [9] = biological target: NKX3-2 (Homo sapiens, UniProt P78367 192-278)
# Chain of NKX3-2 (Homo sapiens, UniProt P78367 192-278) (P78367 192-278): as the sequence (P78367 192-278 P234S) above, with S43P counted along it
# [10] = biological target: ALX4 (Homo sapiens, UniProt Q9H161 200-286)
# Chain of ALX4 (Homo sapiens, UniProt Q9H161 200-286) (Q9H161 200-286): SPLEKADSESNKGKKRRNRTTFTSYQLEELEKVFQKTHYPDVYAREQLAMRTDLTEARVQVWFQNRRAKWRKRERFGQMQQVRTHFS
# [11] = biological target: ALX4 (Homo sapiens, UniProt Q9H161 200-286, Q225E)
# Chain of ALX4 (Homo sapiens, UniProt Q9H161 200-286, Q225E) (Q9H161 200-286 Q225E): as the sequence (Q9H161 200-286) above, with Q26E counted along it
# [12] = biological target: T6, SIX6 (Homo sapiens, UniProt O95475 114-200, L167I)
# T6 sequence: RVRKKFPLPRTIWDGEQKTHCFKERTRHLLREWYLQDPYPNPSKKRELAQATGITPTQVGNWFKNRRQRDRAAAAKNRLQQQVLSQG
# [13] = biological target: T7, SIX6 (Homo sapiens, UniProt O95475 114-200, L143V)
# T7 sequence: T6 sequence with L30V, I54L
# [14] = biological target: PRRX1 (Homo sapiens, UniProt P54821 80-166, F113S)
# Chain of PRRX1 (Homo sapiens, UniProt P54821 80-166, F113S) (P54821 80-166 F113S): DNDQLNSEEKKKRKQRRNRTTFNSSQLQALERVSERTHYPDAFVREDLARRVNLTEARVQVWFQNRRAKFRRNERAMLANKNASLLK
# [15] = biological target: T8, SIX6 (Homo sapiens, UniProt O95475 114-200, H141N)
# T8 sequence: T6 sequence with H28N, I54L
# [16] = biological target: T9, SIX6 (Homo sapiens, UniProt O95475 114-200, T165P)
# T9 sequence: T6 sequence with T52P, I54L
# [17] = biological target: T10, SIX6 (Homo sapiens, UniProt O95475 114-200, L167M)
# T10 sequence: T6 sequence with I54M
# [18] = biological target: T11, SIX6 (Homo sapiens, UniProt O95475 114-200, L143M)
# T11 sequence: T6 sequence with L30M, I54L
# [19] = biological target: T12, SIX6 (Homo sapiens, UniProt O95475 114-200, L143I)
# T12 sequence: T6 sequence with L30I, I54L
# [20] = biological target: T13, SIX6 (Homo sapiens, UniProt O95475 114-200, T165G)
# T13 sequence: T6 sequence with T52G, I54L
# [21] = biological target: T14, SIX6 (Homo sapiens, UniProt O95475 114-200, T139Q)
# T14 sequence: T6 sequence with T26Q, I54L
# [22] = biological target: T15, SIX6 (Homo sapiens, UniProt O95475 114-200, T165A)
# T15 sequence: T6 sequence with T52A, I54L
# [23] = biological target: T16, SIX6 (Homo sapiens, UniProt O95475 114-200, L167V)
# T16 sequence: T6 sequence with I54V
# [24] = biological target: T17, SIX6 (Homo sapiens, UniProt O95475 114-200)
# T17 sequence: T6 sequence with I54L
# [25] = biological target: T18, SIX6 (Homo sapiens, UniProt O95475 114-200, T165I)
# T18 sequence: T6 sequence with T52I, I54L
# [26] = biological target: PRRX1 (Homo sapiens, UniProt P54821 80-166)
# Chain of PRRX1 (Homo sapiens, UniProt P54821 80-166) (P54821 80-166): as the sequence (P54821 80-166 F113S) above, with S34F counted along it
# [27] = biological target: HOXA4 (Homo sapiens, UniProt Q00056 201-287, W262R)
# Chain of HOXA4 (Homo sapiens, UniProt Q00056 201-287, W262R) (Q00056 201-287 W262R): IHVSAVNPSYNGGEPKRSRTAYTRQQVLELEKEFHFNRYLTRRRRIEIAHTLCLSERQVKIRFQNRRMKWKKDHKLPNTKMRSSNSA
# [28] = biological target: HOXA4 (Homo sapiens, UniProt Q00056 201-287, R217L)
# Chain of HOXA4 (Homo sapiens, UniProt Q00056 201-287, R217L) (Q00056 201-287 R217L): as the sequence (Q00056 201-287 W262R) above, with R17L, R62W counted along it
# [29] = biological target: HOXA4 (Homo sapiens, UniProt Q00056 201-287)
# Chain of HOXA4 (Homo sapiens, UniProt Q00056 201-287) (Q00056 201-287): as the sequence (Q00056 201-287 W262R) above, with R62W counted along it
# [30] = biological target: HOXA4 (Homo sapiens, UniProt Q00056 201-287, W262F)
# Chain of HOXA4 (Homo sapiens, UniProt Q00056 201-287, W262F) (Q00056 201-287 W262F): as the sequence (Q00056 201-287 W262R) above, with R62F counted along it
# [31] = biological target: HOXA7 (Homo sapiens, UniProt P31268 116-202)
# Chain of HOXA7 (Homo sapiens, UniProt P31268 116-202) (P31268 116-202): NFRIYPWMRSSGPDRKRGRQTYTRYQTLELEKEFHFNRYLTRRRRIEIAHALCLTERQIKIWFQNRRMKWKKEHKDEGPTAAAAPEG
# [32] = biological target: HOXB6 (Homo sapiens, UniProt P17509 132-218, K202E)
# Chain of HOXB6 (Homo sapiens, UniProt P17509 132-218, K202E) (P17509 132-218 K202E): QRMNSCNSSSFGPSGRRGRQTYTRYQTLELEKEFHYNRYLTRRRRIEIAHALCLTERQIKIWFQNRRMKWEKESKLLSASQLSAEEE
# [33] = biological target: HOXA7 (Homo sapiens, UniProt P31268 116-202, W177C)
# Chain of HOXA7 (Homo sapiens, UniProt P31268 116-202, W177C) (P31268 116-202 W177C): as the sequence (P31268 116-202) above, with W62C counted along it
# [34] = biological target: HOXB6 (Homo sapiens, UniProt P17509 132-218)
# Chain of HOXB6 (Homo sapiens, UniProt P17509 132-218) (P17509 132-218): as the sequence (P17509 132-218 K202E) above, with E71K counted along it
# [35] = biological target: ALX1 (Homo sapiens, UniProt Q15699 118-204, L144V)
# Chain of ALX1 (Homo sapiens, UniProt Q15699 118-204, L144V) (Q15699 118-204 L144V): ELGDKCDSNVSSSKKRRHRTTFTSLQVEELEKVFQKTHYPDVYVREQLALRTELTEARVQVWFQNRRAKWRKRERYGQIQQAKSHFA
# [36] = biological target: ALX1 (Homo sapiens, UniProt Q15699 118-204, L144R)
# Chain of ALX1 (Homo sapiens, UniProt Q15699 118-204, L144R) (Q15699 118-204 L144R): as the sequence (Q15699 118-204 L144V) above, with V27R counted along it
# [37] = biological target: ALX1 (Homo sapiens, UniProt Q15699 118-204)
# Chain of ALX1 (Homo sapiens, UniProt Q15699 118-204) (Q15699 118-204): as the sequence (Q15699 118-204 L144V) above, with V27L counted along it
# [38] = biological target: ALX3 (Homo sapiens, UniProt O95076 139-225, N203Q)
# Chain of ALX3 (Homo sapiens, UniProt O95076 139-225, N203Q) (O95076 139-225 N203Q): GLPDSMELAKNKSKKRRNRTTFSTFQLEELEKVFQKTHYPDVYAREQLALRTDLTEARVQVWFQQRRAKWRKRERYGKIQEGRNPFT
# [39] = biological target: ALX3 (Homo sapiens, UniProt O95076 139-225)
# Chain of ALX3 (Homo sapiens, UniProt O95076 139-225) (O95076 139-225): as the sequence (O95076 139-225 N203Q) above, with Q65N counted along it
# [40] = biological target: ALX3 (Homo sapiens, UniProt O95076 139-225, L168Q)
# Chain of ALX3 (Homo sapiens, UniProt O95076 139-225, L168Q) (O95076 139-225 L168Q): as the sequence (O95076 139-225 N203Q) above, with L30Q, Q65N counted along it
# [41] = biological target: ALX3 (Homo sapiens, UniProt O95076 139-225, L168V)
# Chain of ALX3 (Homo sapiens, UniProt O95076 139-225, L168V) (O95076 139-225 L168V): as the sequence (O95076 139-225 N203Q) above, with L30V, Q65N counted along it
# [42] = biological target: ALX3 (Homo sapiens, UniProt O95076 139-225, N203S)
# Chain of ALX3 (Homo sapiens, UniProt O95076 139-225, N203S) (O95076 139-225 N203S): as the sequence (O95076 139-225 N203Q) above, with Q65S counted along it
# Chain of NKX2-5 (Homo sapiens, UniProt P52952 125-210, R139K) (P52952 125-210 R139K): as the sequence (P52952 125-210) above, with R15K counted along it
sequence,measurement,setting,value
GACACTTA,binding signal,[1],"12.7 upbm affinity estimate (log intensity, higher = more binding, comparable within an allelic series)"
same,binding signal,[2],"12.8 upbm affinity estimate (log intensity, higher = more binding, comparable within an allelic series)"
same,binding signal,[3],"11.8 upbm affinity estimate (log intensity, higher = more binding, comparable within an allelic series)"
same,binding signal,[4],"13.6 upbm affinity estimate (log intensity, higher = more binding, comparable within an allelic series)"
same,binding signal,[5],"12.9 upbm affinity estimate (log intensity, higher = more binding, comparable within an allelic series)"
same,binding signal,[6],"11.1 upbm affinity estimate (log intensity, higher = more binding, comparable within an allelic series)"
same,binding signal,[7],"12.8 upbm affinity estimate (log intensity, higher = more binding, comparable within an allelic series)"
same,binding signal,[8],"12.6 upbm affinity estimate (log intensity, higher = more binding, comparable within an allelic series)"
same,binding signal,[9],"12.9 upbm affinity estimate (log intensity, higher = more binding, comparable within an allelic series)"
GCGTGCGA,binding signal,[1],"8.9 upbm affinity estimate (log intensity, higher = more binding, comparable within an allelic series)"
same,binding signal,[10],"7.96 upbm affinity estimate (log intensity, higher = more binding, comparable within an allelic series)"
same,binding signal,[11],"8.17 upbm affinity estimate (log intensity, higher = more binding, comparable within an allelic series)"
same,binding signal,[8],"8.92 upbm affinity estimate (log intensity, higher = more binding, comparable within an allelic series)"
CGGCGCCG,binding signal,[1],"9.06 upbm affinity estimate (log intensity, higher = more binding, comparable within an allelic series)"
same,binding signal,[12],"8.88 upbm affinity estimate (log intensity, higher = more binding, comparable within an allelic series)"
same,binding signal,[13],"8.75 upbm affinity estimate (log intensity, higher = more binding, comparable within an allelic series)"
same,binding signal,[14],"9.2 upbm affinity estimate (log intensity, higher = more binding, comparable within an allelic series)"
same,binding signal,[15],"8.89 upbm affinity estimate (log intensity, higher = more binding, comparable within an allelic series)"
same,binding signal,[16],"9.09 upbm affinity estimate (log intensity, higher = more binding, comparable within an allelic series)"
same,binding signal,[17],"8.86 upbm affinity estimate (log intensity, higher = more binding, comparable within an allelic series)"
same,binding signal,[18],"8.74 upbm affinity estimate (log intensity, higher = more binding, comparable within an allelic series)"
same,binding signal,[19],"8.87 upbm affinity estimate (log intensity, higher = more binding, comparable within an allelic series)"
same,binding signal,[20],"8.96 upbm affinity estimate (log intensity, higher = more binding, comparable within an allelic series)"
same,binding signal,[21],"8.91 upbm affinity estimate (log intensity, higher = more binding, comparable within an allelic series)"
same,binding signal,[22],"8.83 upbm affinity estimate (log intensity, higher = more binding, comparable within an allelic series)"
same,binding signal,[23],"8.85 upbm affinity estimate (log intensity, higher = more binding, comparable within an allelic series)"
same,binding signal,[24],"8.9 upbm affinity estimate (log intensity, higher = more binding, comparable within an allelic series)"
same,binding signal,[25],"8.84 upbm affinity estimate (log intensity, higher = more binding, comparable within an allelic series)"
same,binding signal,[26],"9.48 upbm affinity estimate (log intensity, higher = more binding, comparable within an allelic series)"
same,binding signal,[8],"9.14 upbm affinity estimate (log intensity, higher = more binding, comparable within an allelic series)"
GGCAGGAC,binding signal,[1],"8.66 upbm affinity estimate (log intensity, higher = more binding, comparable within an allelic series)"
same,binding signal,[27],"9.94 upbm affinity estimate (log intensity, higher = more binding, comparable within an allelic series)"
same,binding signal,[14],"9.23 upbm affinity estimate (log intensity, higher = more binding, comparable within an allelic series)"
same,binding signal,[28],"9.72 upbm affinity estimate (log intensity, higher = more binding, comparable within an allelic series)"
same,binding signal,[29],"9.8 upbm affinity estimate (log intensity, higher = more binding, comparable within an allelic series)"
same,binding signal,[30],"9.93 upbm affinity estimate (log intensity, higher = more binding, comparable within an allelic series)"
same,binding signal,[26],"8.98 upbm affinity estimate (log intensity, higher = more binding, comparable within an allelic series)"
same,binding signal,[8],"8.83 upbm affinity estimate (log intensity, higher = more binding, comparable within an allelic series)"
CAGAGCCG,binding signal,[1],"8.74 upbm affinity estimate (log intensity, higher = more binding, comparable within an allelic series)"
same,binding signal,[31],"8.45 upbm affinity estimate (log intensity, higher = more binding, comparable within an allelic series)"
same,binding signal,[32],"8.99 upbm affinity estimate (log intensity, higher = more binding, comparable within an allelic series)"
same,binding signal,[33],"8.36 upbm affinity estimate (log intensity, higher = more binding, comparable within an allelic series)"
same,binding signal,[8],"8.8 upbm affinity estimate (log intensity, higher = more binding, comparable within an allelic series)"
same,binding signal,[34],"9 upbm affinity estimate (log intensity, higher = more binding, comparable within an allelic series)"
AGCCGGGG,binding signal,[1],"9.08 upbm affinity estimate (log intensity, higher = more binding, comparable within an allelic series)"
same,binding signal,[10],"8.22 upbm affinity estimate (log intensity, higher = more binding, comparable within an allelic series)"
same,binding signal,[11],"8.28 upbm affinity estimate (log intensity, higher = more binding, comparable within an allelic series)"
same,binding signal,[8],"9.03 upbm affinity estimate (log intensity, higher = more binding, comparable within an allelic series)"
ACACGTGT,binding signal,[35],"6.61 upbm affinity estimate (log intensity, higher = more binding, comparable within an allelic series)"
same,binding signal,[36],"6.61 upbm affinity estimate (log intensity, higher = more binding, comparable within an allelic series)"
same,binding signal,[37],"6.65 upbm affinity estimate (log intensity, higher = more binding, comparable within an allelic series)"
CCAGCAGG,binding signal,[35],"6.58 upbm affinity estimate (log intensity, higher = more binding, comparable within an allelic series)"
same,binding signal,[36],"6.51 upbm affinity estimate (log intensity, higher = more binding, comparable within an allelic series)"
same,binding signal,[37],"6.53 upbm affinity estimate (log intensity, higher = more binding, comparable within an allelic series)"
CCGACGCA,binding signal,[38],"7.72 upbm affinity estimate (log intensity, higher = more binding, comparable within an allelic series)"
same,binding signal,[39],"7.54 upbm affinity estimate (log intensity, higher = more binding, comparable within an allelic series)"
same,binding signal,[40],"7.69 upbm affinity estimate (log intensity, higher = more binding, comparable within an allelic series)"
same,binding signal,[41],"7.71 upbm affinity estimate (log intensity, higher = more binding, comparable within an allelic series)"
same,binding signal,[42],"7.75 upbm affinity estimate (log intensity, higher = more binding, comparable within an allelic series)"
CGACCTCG,binding signal,[38],"7.77 upbm affinity estimate (log intensity, higher = more binding, comparable within an allelic series)"
same,binding signal,[39],"7.62 upbm affinity estimate (log intensity, higher = more binding, comparable within an allelic series)"
same,binding signal,[40],"7.78 upbm affinity estimate (log intensity, higher = more binding, comparable within an allelic series)"
same,binding signal,[41],"7.74 upbm affinity estimate (log intensity, higher = more binding, comparable within an allelic series)"
same,binding signal,[42],"7.75 upbm affinity estimate (log intensity, higher = more binding, comparable within an allelic series)"
